Structures are written as SMILES. About 83,000 compounds went through this panel and 20% of them were active in at least one assay; those are over-represented in the sample as a whole.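 In brief: 96-well plates, 48 h treatment, single concentration, percent growth endpoint.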 A number with no mark means an inactive call. Active and inactive are the calls of the source. How the source made its calls: active means growth percent below 10; inactive means the rest.

Among the test systems are MOLT-4 leukemia; SR leukemia; RPMI-8226 leukemia; OVCAR-8 ovarian; OVCAR-5 ovarian; OVCAR-4 ovarian; SK-OV-3 ovarian; IGROV1 ovarian; OVCAR-3 ovarian; HS 578T breast; NCI/ADR-RES ovarian; T-47D breast; BT-549 breast; MDA-MB-435 melanoma; SW-620 colon; MCF7 breast; HCT-116 colon; HCC-2998 colon; KM12 colon.
Common to all, as to assay: NCI-60 one-dose screen, 48 h (100 = growth as untreated, 0 = no growth, -100 = all killed)
Holding throughout (details): 10 µM unless noted

Take `C/C(=C\c1ccn(-c2ccc(N)c(F)c2)n1)[C@@H]1C[C@@H]2O[C@]2(C)CCC[C@H](C)[C@H](O)[C@@H](C)C(=O)C(C)(C)[C@@H](O)CC(=O)O1`: the growth in the test on MOLT-4 leukemia is 6.16% (active); with SR leukemia, 9.07% (active); with RPMI-8226 leukemia it was 8.95% (active); in the test with OVCAR-8 ovarian it was 24.7%; in the test on OVCAR-5 ovarian, 19.4%; with OVCAR-4 ovarian, 52.2%. For the same compound, the growth in the test on SK-OV-3 ovarian was 50.7%; with IGROV1 ovarian, 34%; with OVCAR-3 ovarian it was 2.8% (active); with HS 578T breast, 2.63% (active); in the test with NCI/ADR-RES ovarian, -3.5% (active); in the test with T-47D breast it was 38.5%. The growth is 12.2% with BT-549 breast; -41.1% (active) in the test with MDA-MB-435 melanoma; 44.7% in the test on SW-620 colon; 16.3% with MCF7 breast; 10.7% in the test on HCT-116 colon; 4.73% (active) in the test on HCC-2998 colon. Besides, in the test on KM12 colon, the growth is 12.5%.
Turning to `COc1cc2c(=O)n(C3CCCCCCC3)c3c4cc[nH]c4ncc3c2cc1OC`, the growth in the test with MOLT-4 leukemia is 40.6%; in the test with SR leukemia, 17.4%; in the test on RPMI-8226 leukemia it was 50.1%; in the test on OVCAR-8 ovarian, 43.7%; in the test with OVCAR-5 ovarian, 79.3%; in the test with OVCAR-4 ovarian, -9.58% (active). Moreover, the growth is 36.5% in the test on SK-OV-3 ovarian; 48.4% in the test with IGROV1 ovarian; 36.8% with OVCAR-3 ovarian; 2.28% (active) with HS 578T breast; 40.5% in the test with NCI/ADR-RES ovarian; 39.5% in the test on T-47D breast. Also, the growth with BT-549 breast is 44.6%; with MDA-MB-435 melanoma, 57.9%; in the test with SW-620 colon, 56.8%; in the test with MCF7 breast it was 39.1%; in the test with HCT-116 colon, 31.5%; with HCC-2998 colon, 96.2%. Also, the growth in the test with KM12 colon was 19.1%.
As to `c1cc2c(c3c1CCNC3)OCO2`, the growth with MOLT-4 leukemia is 100%; in the test on SR leukemia, 93%; with RPMI-8226 leukemia it was 109%; in the test with OVCAR-8 ovarian it was 107%; in the test with OVCAR-5 ovarian, 108%; with OVCAR-4 ovarian, 110%. The growth was 92.6% with SK-OV-3 ovarian; 99.9% in the test with IGROV1 ovarian; 118% in the test on OVCAR-3 ovarian; 112% in the test on HS 578T breast; 101% in the test with NCI/ADR-RES ovarian; 90.4% in the test with T-47D breast. In addition, the growth was 97.4% with BT-549 breast; 106% in the test on MDA-MB-435 melanoma; 112% in the test with SW-620 colon; 92.7% with MCF7 breast; 99% in the test on HCT-116 colon; 102% in the test on HCC-2998 colon. Moreover, the growth in the test with KM12 colon is 106%.
Take `C=CC[Se]C(=O)c1ccccc1OC(C)=O`: the growth in the test on MOLT-4 leukemia is 14.7%; with SR leukemia, 6.08% (active); with RPMI-8226 leukemia, -22.8% (active); in the test on OVCAR-8 ovarian it was -12.8% (active); in the test with OVCAR-5 ovarian, -32.1% (active); in the test with OVCAR-4 ovarian it was -36% (active). Also, the growth with SK-OV-3 ovarian was -28.8% (active); in the test on IGROV1 ovarian it was 18.1%; in the test on OVCAR-3 ovarian, 2.36% (active); in the test with HS 578T breast it was -8.17% (active); in the test on NCI/ADR-RES ovarian, 0.132% (active); in the test on T-47D breast it was -9.76% (active). For the same compound, the growth with BT-549 breast is 28.9%; in the test on MDA-MB-435 melanoma it was 28.7%; in the test on SW-620 colon, 11.1%; in the test on MCF7 breast, -5.53% (active); with HCT-116 colon, 5.71% (active); in the test on HCC-2998 colon, 6.92% (active). Besides, the growth in the test with KM12 colon is -24.1% (active).
Take `[Cl][Hg][c]1cc[c]([Hg][Cl])o1`: the growth with MOLT-4 leukemia was 14.3%; with SR leukemia it was 6.25% (active); in the test on RPMI-8226 leukemia, 1.23% (active); in the test with OVCAR-8 ovarian it was 65.1%; in the test on OVCAR-5 ovarian, 122%; in the test with OVCAR-4 ovarian it was 79.6%. In addition, the growth with SK-OV-3 ovarian is 94.9%; in the test with IGROV1 ovarian, 15.9%; with OVCAR-3 ovarian it was -1.69% (active); in the test on HS 578T breast, 55.4%; with NCI/ADR-RES ovarian, 69.3%; in the test with T-47D breast it was -7.76% (active). For the same compound, the growth is 14% in the test with BT-549 breast; 55.1% in the test with MDA-MB-435 melanoma; 12.3% in the test with SW-620 colon; -18.6% (active) with MCF7 breast; 30.7% in the test on HCT-116 colon; 106% in the test with HCC-2998 colon. Also, the growth in the test on KM12 colon was 76%.
With `Brc1ccc2c(c1)c(-c1nc(-c3c[nH]c4ncccc34)cs1)cn2CCN1CCOCC1`, the growth is 41.3% in the test on MOLT-4 leukemia; 59.7% with SR leukemia; 40.1% in the test on RPMI-8226 leukemia; 45.6% with OVCAR-8 ovarian; 76.9% in the test on OVCAR-5 ovarian; 57.3% with OVCAR-4 ovarian. Also, the growth in the test with SK-OV-3 ovarian is 84.8%; in the test on IGROV1 ovarian it was 29.5%; with OVCAR-3 ovarian, 72.9%; in the test with HS 578T breast, 66.8%; with NCI/ADR-RES ovarian it was 50.3%; in the test with T-47D breast, 1.14% (active). For the same compound, the growth in the test with BT-549 breast was 77.6%; in the test on MDA-MB-435 melanoma it was 85.7%; in the test on SW-620 colon, 85.8%; with MCF7 breast, 18.3%; with HCT-116 colon, 68.1%; in the test with HCC-2998 colon it was 88.7%. In addition, the growth in the test on KM12 colon was 40.3%.
Consider `O=NNc1ccccn1`, for which the growth in the test on MOLT-4 leukemia was 67.9%; in the test with SR leukemia it was 66.7%; in the test with RPMI-8226 leukemia, 102%; with OVCAR-8 ovarian it was 80.3%; in the test with OVCAR-5 ovarian, 68%; in the test with OVCAR-4 ovarian it was 90.8%. Also, the growth was 90% with SK-OV-3 ovarian; 86.1% in the test on IGROV1 ovarian; 112% in the test on OVCAR-3 ovarian; 89.7% with HS 578T breast; 75.1% in the test with NCI/ADR-RES ovarian; 97.3% in the test on T-47D breast. Also, the growth with BT-549 breast is 90%; in the test with MDA-MB-435 melanoma, 111%; in the test with SW-620 colon, 47.8%; with MCF7 breast it was 71.4%; with HCT-116 colon it was 44.4%; with HCC-2998 colon, 86.7%. In the test with KM12 colon, the growth is 96.7%.
Consider `CC[C@]12C=CCN3CC[C@@]4(c5ccc(OC)cc5N(C)[C@H]4[C@@](O)(C(=O)OC)[C@@H]1OC(=O)CCCC[P+](c1ccccc1)(c1ccccc1)c1ccccc1)[C@@H]32`, for which the growth was 5.66% (active) in the test on MOLT-4 leukemia; 17.9% in the test on SR leukemia; 15.4% in the test with RPMI-8226 leukemia; 18.6% in the test with OVCAR-8 ovarian; 23.8% in the test with OVCAR-5 ovarian; 5.22% (active) with OVCAR-4 ovarian. The growth was -2.96% (active) in the test with SK-OV-3 ovarian; -36.4% (active) in the test with IGROV1 ovarian; -0.293% (active) with OVCAR-3 ovarian; 9.79% (active) in the test with HS 578T breast; 91.6% with NCI/ADR-RES ovarian; 4.99% (active) in the test on T-47D breast. The growth was -1.04% (active) with BT-549 breast; -19.7% (active) in the test on MDA-MB-435 melanoma; 29.4% in the test with SW-620 colon; 4.69% (active) in the test on MCF7 breast; 8.03% (active) with HCT-116 colon; 15.9% in the test with HCC-2998 colon. For the same compound, the growth in the test with KM12 colon was 3.15% (active).

Source of the values: PubChem BioAssay (NCI).
